PubChem BioAssay AID1159580 (chemical genetic matrix, 2015)
“And” between values parts separate entries of the source, which are not always exact repeats. Identical values can stand only once. Screen size: about 5,500 compounds; about 2,000 (36%) were called active. Another 18% or so got no clear call; they are omitted. Rule as the data show it: active = normalized growth mostly below about 0.91 (no sharp cut-off); inconclusive = no clear call, values can overlap the other calls; inactive = mostly above about 0.92. The list shows a part of the results.

Assay: chemical genetic growth profiling, strain panel (AID 1159580);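 also: tested at 20 µM; growth read once vehicle control cultures reached saturation at 30 °C; 1 = growth at the plate median or of vehicle wells; lower values mean less growth of the strain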
Conditions: S. cerevisiae deletion strains, growth OD

Measured: normalized growth

Cc1cccc(CN2CCN(C(c3ccccc3)c3ccc(Cl)cc3)CC2)c1 (stereo not drawn)
0.203 (active) and 0.96 (inactive): locus YJL095W, strain BCK1, stronger effect = lower value
0.393 (active) and 0.952 (inactive): locus YHR030C, strain SLT2, stronger effect = lower value
active: locus YAL021C, strain ccr4, stronger effect = lower value 0.543 | locus YAL026C, strain drs2, stronger effect = lower value 0.59 | locus YAL030W, strain snc1, stronger effect = lower value 0.861 | locus YBL061C, strain skt5, stronger effect = lower value 0.771 | locus YBR009C, strain hhf1, stronger effect = lower value 0.58 | locus YBR021W, strain FUR4, stronger effect = lower value 0.645 | locus YBR023C, strain chs3, stronger effect = lower value 0.701 | locus YBR171W, strain sec66, stronger effect = lower value 0.879 | locus YBR231C, strain swc5, stronger effect = lower value 0.636 | locus YBR279W, strain paf1, stronger effect = lower value 0.777 | locus YCL011C, strain gbp2, stronger effect = lower value 0.633 | locus YCL016C, strain dcc1, stronger effect = lower value 0.723 | locus YCL061C, strain MRC1, stronger effect = lower value 0.902 | locus YCL069W, strain vba3, stronger effect = lower value 0.848 | locus YDL035C, strain GPR1, stronger effect = lower value 0.815 | locus YDL040C, strain nat1, stronger effect = lower value 0.922 | locus YDL074C, strain BRE1, stronger effect = lower value 0.498 | locus YDL101C, strain DUN1, stronger effect = lower value 0.887 | locus YDL134C, strain PPH21, stronger effect = lower value 0.806 | locus YDL192W, strain arf1, stronger effect = lower value 0.772 | locus YDR069C, strain doa4, stronger effect = lower value 0.787 | locus YDR162C, strain NBP2, stronger effect = lower value 0.737 | locus YDR195W, strain ref2 1.52 [resistant] | locus YDR297W, strain sur2, stronger effect = lower value 0.885 | locus YDR318W, strain mcm21, stronger effect = lower value 0.828 | locus YDR388W, stronger effect = lower value 0.648 | locus YDR502C, strain sam2, stronger effect = lower value 0.85 | locus YEL003W, strain gim4, stronger effect = lower value 0.793 | locus YEL037C, strain rad23, stronger effect = lower value 0.856 | locus YER015W, strain faa2, stronger effect = lower value 0.561 | locus YER016W, strain bim1, stronger effect = lower value 0.906 | locus YER155C, strain BEM2 (second series), stronger effect = lower value 0.759 | locus YER155C, strain BEM2, stronger effect = lower value 0.862 | locus YFR010W, strain ubp6, stronger effect = lower value 0.699 | locus YGL086W, strain mad1, stronger effect = lower value 0.832 | locus YGL248W, strain PDE1, stronger effect = lower value 0.769 | locus YGL253W, strain hxk2, stronger effect = lower value 0.77 | locus YGR135W, strain pre9, stronger effect = lower value 0.758 | locus YGR252W, strain gcn5, stronger effect = lower value 0.471 | locus YHR013C, strain ard1, stronger effect = lower value 0.54 | locus YHR027C, strain rpn1, stronger effect = lower value 0.68 | locus YHR129C, strain ARP1, stronger effect = lower value 0.842 | locus YHR142W, strain chs7, stronger effect = lower value 0.734 | locus YHR200W, strain rpn10, stronger effect = lower value 0.904 | locus YIL066C, strain RNR3, stronger effect = lower value 0.821 | locus YJL092W, strain hpr5, stronger effect = lower value 0.817 | locus YJL095W, strain BCK1 (second series), stronger effect = lower value 0.332 | locus YJL129C, strain trk1, stronger effect = lower value 0.61 | locus YJL164C, strain tpk1, stronger effect = lower value 0.622 | locus YJL166W, strain qcr8, stronger effect = lower value 0.735 | locus YJL187C, strain SWE1 (second series), stronger effect = lower value 0.731 | locus YJL187C, strain SWE1, stronger effect = lower value 0.878
inactive: locus YBR229C, strain ROT2, stronger effect = lower value 0.979 | locus YCL029C, strain bik1, stronger effect = lower value 0.961 | locus YCR088W, strain abp1, stronger effect = lower value 0.951 | locus YDL005C, strain med2, stronger effect = lower value 0.999 | locus YDL185W, strain tfp1, stronger effect = lower value 0.99 | locus YDR001C, strain nth1, stronger effect = lower value 0.978 | locus YDR101C, strain arx1, stronger effect = lower value 0.935 | locus YDR137W, strain rgp1, stronger effect = lower value 1.05 | locus YDR159W, strain sac3, stronger effect = lower value 0.925 | locus YDR334W, strain swr1, stronger effect = lower value 0.903 | locus YDR335W, strain msn5, stronger effect = lower value 0.976 | locus YDR392W, strain spt3, stronger effect = lower value 0.875 | locus YEL061C, strain CIN8 (second series), stronger effect = lower value 0.978 | locus YEL061C, strain CIN8, stronger effect = lower value 0.968 | locus YER110C, stronger effect = lower value 0.99 | locus YER111C, strain swi4, stronger effect = lower value 0.96 | locus YER167W, strain BCK2, stronger effect = lower value 0.971 | locus YGL078C, strain dbp3, stronger effect = lower value 0.987 | locus YGL167C, strain pmr1, stronger effect = lower value 0.983 | locus YGL173C, strain kem1, stronger effect = lower value 0.94 | locus YGL227W, strain vid30, stronger effect = lower value 0.963 | locus YGL240W, strain doc1, stronger effect = lower value 0.951 | locus YHR079C, strain IRE1 (second series), stronger effect = lower value 0.942 | locus YHR079C, strain IRE1, stronger effect = lower value 0.934 | locus YHR094C, strain hxt1, stronger effect = lower value 0.986 | locus YIL073C, strain SPO22, stronger effect = lower value 0.951 | locus YIL125W, strain kgd1, stronger effect = lower value 0.993 | locus YIR030C, strain dcg1, stronger effect = lower value 0.979 | locus YJL115W, strain asf1, stronger effect = lower value 0.927 | locus YJL134W, strain LCB3, stronger effect = lower value 0.989 | locus YJL154C, strain vps35, stronger effect = lower value 0.995 | locus YJL168C, strain set2, stronger effect = lower value 0.987 | locus YJR043C, strain POL32, stronger effect = lower value 0.903 | locus YJR066W, strain TOR1, stronger effect = lower value 0.926
